Source: PubChem
TDP-43 tox inh = inhibitors of TDP-43 toxicity in yeast | hit rate 0.45% among 45,000 | AID 1347073 | Potency, µM (highest dose often 46.1 µM), hits mostly activators | yeast TDP-43 toxicity rescue, BacTiter-Glo growth, 24 h; active = well fitted activation curve with a large enough effect; also: 0% is about no effect; nearly all actives have a fitted effect of over 55% in size
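TDP-43-expressing yeast, pregrown in raffinose, seeded at OD600 0.02 in galactose medium with compound for 24 hr at 30 deg C. Growth read by BacTiter-Glo luminescence, so rescue of toxicity appears as activation.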
Starred values were filed as active, the others as inactive; i = inactive. This excerpt belongs to a sample that is enriched for hits. Potency is read from the fitted curve at half-maximal effect.

SMILES | TDP-43 tox inh
C=CCn1c(-c2cc(-c3ccc(C)cc3)nc3ccccc23)n[nH]c1=S | 14µM*
CCOc1ccc(CNc2cc(C)nc3nc(-c4cccc(C)c4)nn23)cc1OC | i
O=C(Cn1cnnn1)NCCc1ccc(Cl)cc1Cl | i
CC1(C(=O)Nc2ccc3nc[nH]c3c2)CCN1C(=O)C/C=C/c1ccccc1 (stereo not drawn) | i
COc1ccccc1-n1c(/C=C/c2c(C)n(C)c3ccccc23)nc2ccccc2c1=O | i
c1ccc(-c2nc(-c3ccco3)n3ccccc23)cc1 | 13µM*
Cc1ccc(/C=C/C(=O)c2ccc(O)cc2)cc1 | 16µM*
COc1ccc(NC(=O)CN2C(=O)C(c3ccc(C(C)(C)C)cc3)=NC2(C)C)cc1Cl | i
CCC(=O)OCc1cc(=O)oc2ccc3ccccc3c12 | i
O=C(Cc1ccccc1F)NCC(=O)Nc1ccccc1Br | i
O=C(CCCn1c(=O)c2sccc2n(Cc2ccc(F)cc2Cl)c1=O)NCc1ccc2c(c1)OCO2 | i
COC(=O)c1c(NC(=O)CSc2ncnc3ccccc23)sc(C)c1C | i
Cc1ccc(Cl)cc1NC(=O)N1CCC2(CC1)Oc1ccccc1C(=O)N2Cc1ccccc1F | i
Cc1cccc(C)c1NC(=O)Cn1nnc(S(=O)(=O)c2ccccc2)c1N | i
CCc1ccc2nc(NC(=O)CCCc3cccs3)sc2c1 | i
Cc1ccc(S(=O)(=O)N2CCCC2C(=O)Nc2ccc(Br)cc2)cc1 (stereo not drawn) | 13µM*
Cc1ccc2c(c1)/C(=C/c1ccccc1)C(=O)N2 | 22µM*
CCCNC(=O)COC(=O)c1c2c(nc3ccccc13)CCC2 | i
COc1ccc(S(=O)(=O)Nc2cc(C(=O)NCCCN3CCOCC3)ccc2N2CCOCC2)cc1 | i
Cc1csc(NC(=S)NC(=O)c2ccccc2)n1 | i
Cc1ccc(-c2noc(CN(C)C(=O)c3ccoc3C)n2)cc1 | i
COc1ccc(OC)c(NC(=O)CSC2=NN3CCCC(=O)N=C3S2)c1 | i
Cc1nc2ccccc2nc1OCC(=O)NCC(F)(F)F | i
Cc1cccnc1CNC(=O)C1(C)CCCN1CC(C)C (stereo not drawn) | i
Cc1cc(C)c2oc(-c3ccc(NC(=O)COc4ccccc4C)cc3)nc2c1 | i
SMILES | TDP-43 tox inh
NC(=S)N/N=C/c1ccc(-c2ccc(SC(F)F)cc2)o1 | i
CC(=O)c1cccc(NC(=O)C(C)N(C)CC(=O)Nc2ccc(Cl)cc2)c1 (stereo not drawn) | i
CCS(=O)(=O)c1oc(-c2ccc(F)cc2)nc1S(=O)(=O)c1ccccc1 | i
N/C(=N\OC(=O)CCCOc1ccccc1)c1ccc([N+](=O)[O-])cc1 | i
COc1cc(-c2nc3ncccn3c2Nc2ccc(C)cc2C)ccc1O | i
NS(=O)(=O)c1ccc(CCNC(=O)CSc2ncnc3ccccc23)cc1 | i
O=C(O)CCn1c(=O)c2cccn2c2cccnc21 | i
CCCC(=O)N(c1ccc2oc(-c3ccccc3)c(C(=O)OCC)c2c1)S(=O)(=O)c1ccc(C)cc1 | i
Cc1ccc(-n2nnnc2SCC(=O)NNC(=O)c2ccc([N+](=O)[O-])cc2)cc1 | i
N/C(=N\OC(=O)Cc1ccccc1)c1ccc([N+](=O)[O-])cc1 | 11µM*
COC(=O)c1cccc(NC(=O)c2nsc3ccccc23)c1 | i
S=C(NCc1ccccc1)NCc1ccc(CNC(=S)NCc2ccccc2)cc1 | i
CCOc1ccc(CNC(=O)c2cc3oc4ccccc4c3n2C)cc1 | i
Cc1csc(NC(=O)c2ccc(COc3ccccc3)o2)n1 | 18µM*
CCSc1nc2sc3c(c2c(=O)n1-c1ccc(C)cc1)CCCC3 | i
Cc1noc(C)c1C(=O)N1CCC1(C)C(=O)NS(=O)(=O)Cc1cccc(Cl)c1 (stereo not drawn) | i
CC(C)(C)c1ccc(C2=NC(C)(C)N(CC(=O)Nc3ccc(F)c(F)c3)C2=O)cc1 | i
O=C(c1ccco1)c1cn(CC(=O)N2CCCc3ccccc32)c2ccccc12 | 18µM*
CN1CCN(/C=C2\SC(=S)NC2=O)CC1 | i
CCCSc1ncc(Cl)c(C(=O)Nc2ccc(S(=O)(=O)N3CCCCC3C)cc2)n1 (stereo not drawn) | i
COc1cccc(CNC(=O)c2ccc3c(c2)nc2n3CCCCC2)c1OC | i
Cc1ccc(NC(=O)CN(C)S(=O)(=O)c2ccc3nc(C)sc3c2)c(C)c1 | i
CC1(C(=O)O)CCCN(C(=O)C2(c3ccc(Cl)cc3)CCCC2)C1 (stereo not drawn) | 14µM*
Cc1cc(NC(=O)c2ccc(COc3ccccc3Cl)o2)no1 | i
CCc1ccc(OCCCSc2nc(-c3ccc(C(C)(C)C)cc3)nc3cc(=O)[nH]n23)cc1 | i
SMILES | TDP-43 tox inh
CC(=O)N1CCN(c2ccc(NC(=O)c3cccc(Cl)c3)cc2)CC1 | i
Cc1ccc(CN(C(=O)COc2ccc(Cl)cc2Cl)C2CCS(=O)(=O)C2)o1 (stereo not drawn) | i
Cc1cc(Cl)ccc1OC(C)C(=O)Nc1ccc([N+](=O)[O-])cn1 (stereo not drawn) | 22µM*
C[n+]1cccc2c(Br)ccc([O-])c21 | i
COc1ccccc1NC(=O)c1ncn(-c2ccccc2)n1 | i
Cc1sc(NC(=O)c2ccco2)nc1-c1ccccc1 | 13µM*
CCCOc1ccc(CNC(=O)c2cc3oc4ccccc4c3n2C)cc1 | i
COc1ccc(-c2noc(CN(C(=O)C(C)Oc3ccc(C)cc3)C(C)C)n2)cc1 (stereo not drawn) | 20µM*
COc1ccccc1-c1cc2nc(NCCc3ccncc3)ccn2n1 | i
COc1nc(Nc2ccc([N+](=O)[O-])cc2)nc(NC2CCCCC2)n1 | 16µM*
O/N=C/c1ccccc1Oc1ccc(Cl)cc1 | 18µM*
CN(C)C(=O)c1cn(-c2ccccc2)nc1-c1cccc([N+](=O)[O-])c1 | i
COc1cc(NC(=O)c2cc(C3CC3)nc3c2c(C)nn3-c2ccc(C)cc2)cc(OC)c1 | i
CC1(C(=O)NC2CCCCC2)Cc2ccccc2C(=O)N1Cc1ccccc1Cl (stereo not drawn) | i
Cn1cc(-c2cc3n(n2)CCC(=O)N3CC(=O)O)c2ccccc21 | i
CCCc1cc(NCc2ccccn2)n2nc(C)c(-c3ccccc3)c2n1 | i
C/C(=C\C(=S)Nc1ccccc1)Nc1ccc2ccccc2c1 | 14µM*
CC(C)c1cccc(-c2csc(C(C)(O)c3ccccc3)n2)c1 (stereo not drawn) | i
COc1cccc(C(O)c2nc(-c3ccncc3)cs2)c1 (stereo not drawn) | i
CN(C)c1ccc(CN(Cc2ccco2)C(=O)c2ccc(F)cc2)cc1 | i
O=C(Nc1nnc([C@@H]2O[C@H](CO)[C@@H](O)[C@H]2O)s1)Nc1ccccc1C(F)(F)F | i
COc1cccc(C(=O)NCCCNC(=O)c2ccccn2)c1 | i
Cc1onc(-c2ccccc2)c1C(=O)NC(=S)NNC(=O)c1ccco1 | i
NC(=O)N/N=C/c1coc2ccc3ccccc3c2c1=O | i
Cc1ccccc1Cn1c(=O)n(CCCCCC(=O)NCc2ccc3c(c2)OCO3)c(=O)c2sccc21 | i
Cc1cccc(NC(=S)NCCCN2CCOCC2)c1 | i
